Screening results from PubChem BioAssay.
C diff growth – C. difficile growth inhibitors, primary screen, HTS. Clostridium difficile clinical isolate growth, OD600, 24 h; stronger effect = lower value. growth activity, negative = inhibition, % at 16 µg/mL (by protocol). 86,000 tested, 0.25% active. AID 1259249, 2017;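 active = mean growth activity at or below -80% and every replicate also at or below -80%; inconclusive = mean at or below -80% but some replicate above -80%; inactive = mean growth activity above -80%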;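 also: 0% = DMSO wells and -100% = levofloxacin 16 µg/mL wells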
Pf Dd2 inh – P. falciparum Dd2 growth inhibitors, primary screen, SYBR Green fluorescence, single dose replicates | activity change, % at 10 µM | 72 h; stronger effect = lower value | AID 1159554, 2015 | 94,000 tested, 2.3% active; in the data active = activity change below about -80%; inconclusive = no clear call, values can overlap the other calls
T cruzi growth-1 – T. cruzi intracellular proliferation inhibitors, primary screen, cell-based, beta-gal Tulahuen parasites, NIH3T3 host, luminescence; T. cruzi beta-gal in NIH3T3, GalScreen luminescence, 90 h; inhibition, % at 8.34 µM; 77,000 tested, 5.9% active; AID 624255, 2012;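 active = mean inhibition above about 93%, with at least 55% of replicates each passing it, limit read from the data, passing the limit was not always enough; inconclusive = only one of those two conditions holds; inactive = neither condition holds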
T cruzi growth-2 – T. cruzi intracellular proliferation inhibitors, confirmation, cell-based, NIH3T3 host, beta-gal parasite, luminescence, cherry-pick. shares compounds with T cruzi growth-1. T. cruzi beta-gal in NIH3T3, GalScreen luminescence, 90 h. inhibition, % at 8.35 µM. AID 651739, 2012. 5,600 tested, 72% active;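 active = mean replicate inhibition above about 95% and at least 55% of replicates individually reaching it, limit read from the data; inconclusive = only one of the two criteria is met; inactive = neither criterion is met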
T cruzi growth-3 – inhibitors of intracellular T. cruzi replication, confirmation, NIH3T3 host cells, beta-gal parasites, cherry-pick, set 2 | shares compounds with T cruzi growth-1 | 5,600 tested, 21% active | T. cruzi beta-gal in NIH3T3, GalScreen luminescence, 90 h | AID 651740, 2012 | inhibition, % at 2.09 µM;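 active = mean inhibition above about 95%, with at least 55% of replicates also reaching it, limit read from the data; inconclusive = meets just one of the two conditions; inactive = meets neither condition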;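 also: plate controls were neutral control median for no effect and positive control median for full effect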
NIH3T3 tox – cytotoxicity in mouse NIH/3T3 fibroblasts, confirmation, cytotoxicity control for T. cruzi proliferation inhibitor project, cell-based, cherry-pick, single point; cytotoxicity (signal decrease), % at 8.35 µM; shares compounds with T cruzi growth-1; 5,600 tested, 14% active; NIH/3T3 viability, CellTiter-Glo ATP luminescence, 90 h;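 active = mean signal decrease across replicates above about 35% based on untreated-well scatter, with enough replicates individually passing, limit read from the data; inconclusive = no rule stated though some were filed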;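 also: 0% = median of neutral control wells and 100% = median of positive control wells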
NIH3T3 tox 2 – NIH/3T3 fibroblast cytotoxicity, confirmation, cytotoxicity control, cell-based, cherry-pick, single point, set 2 | shares compounds with T cruzi growth-1 | NIH/3T3 viability, CellTiter-Glo ATP luminescence, 90 h | inhibition, % at 24.9 µM | 5,600 tested, 56% active;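 active = mean loss of cell viability signal at or above a set limit, and enough replicates individually reaching it; inconclusive = meets only the mean limit or only the replicate share; inactive = meets neither condition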;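 also: 0% = median of neutral control wells and 100% = median of positive control wells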
The depositor's hits bear a star. Sampled rows, rich in hits. Any-hit rate of the full collection: about 6.7%.

`Cc1ccc(S(=O)(=O)N(C)C[C@H]2Oc3ccc(NS(=O)(=O)c4ccc(Cl)cc4)cc3C(=O)N([C@H](C)CO)C[C@H]2C)cc1` gave C diff growth -3, Pf Dd2 inh 11, T cruzi growth-1 100*, T cruzi growth-2 96*, T cruzi growth-3 13, NIH3T3 tox 28 and NIH3T3 tox 2 36*.
`CC(=O)N(C)C[C@@H]1Oc2cc(C#Cc3ccccc3F)ccc2S(=O)(=O)N([C@H](C)CO)C[C@@H]1C` gave C diff growth -20, Pf Dd2 inh -46 and T cruzi growth-1 67.
`Cc1noc(C)c1NC(=O)Nc1cccc2c1O[C@@H](CN(C)S(C)(=O)=O)[C@@H](C)CN([C@H](C)CO)C2=O` gave C diff growth -3, Pf Dd2 inh 2 and T cruzi growth-1 3.
For C[C@H]1CN([C@@H](C)CO)C(=O)c2cc(/C=C/c3ccccc3)cnc2O[C@@H]1CN(C)S(=O)(=O)c1ccccc1F the results were C diff growth -7, Pf Dd2 inh -70, T cruzi growth-1 126*, T cruzi growth-2 104*, T cruzi growth-3 64, NIH3T3 tox 18 and NIH3T3 tox 2 37*.
`N#C[C@H]1[C@H](c2ccc(C#CC3CC3)cc2)[C@H](CO)N1C(=O)Cc1ccccn1` gave C diff growth -2, Pf Dd2 inh -43, T cruzi growth-1 105*, T cruzi growth-2 104*, T cruzi growth-3 74, NIH3T3 tox -3 and NIH3T3 tox 2 3.
For C[C@@H]1CN([C@@H](C)CO)S(=O)(=O)c2ccc(C3=CCCCC3)cc2O[C@@H]1CN(C)S(=O)(=O)c1cn(C)cn1 the results were C diff growth -1, Pf Dd2 inh 20 and T cruzi growth-1 30.
Screening C[C@@H]1CN([C@@H](C)CO)C(=O)c2ccccc2-c2ccccc2CO[C@H]1CN(C)S(=O)(=O)c1ccc(C(F)(F)F)cc1 returned C diff growth 9, Pf Dd2 inh -72, T cruzi growth-1 114*, T cruzi growth-2 103*, T cruzi growth-3 59, NIH3T3 tox 5 and NIH3T3 tox 2 30*.
Screening C[C@@H]1CN([C@@H](C)CO)C(=O)c2cc(NC(=O)Nc3ccc(C(F)(F)F)cc3)ccc2O[C@@H](C)CCCCO[C@H]1CN(C)S(=O)(=O)c1ccc(Cl)cc1 returned C diff growth 5, Pf Dd2 inh -52, T cruzi growth-1 103*, T cruzi growth-2 110*, T cruzi growth-3 109*, NIH3T3 tox -15 and NIH3T3 tox 2 15.
Screening O=C(C1CCCC1)N1CCCCN2[C@@H](CO)[C@H](c3ccc(C#CC4CC4)cc3)[C@@H]2C1 returned C diff growth 30, Pf Dd2 inh -2, T cruzi growth-1 121*, T cruzi growth-2 110*, T cruzi growth-3 65, NIH3T3 tox 40* and NIH3T3 tox 2 82*.
For COc1ccc(S(=O)(=O)N(C)C[C@@H]2Oc3c(NC(=O)Nc4c(C)noc4C)cccc3C(=O)N([C@H](C)CO)C[C@@H]2C)cc1 the results were C diff growth 6, Pf Dd2 inh -5 and T cruzi growth-1 49.
CC(=O)N(C)C[C@H]1Oc2cc(C#CCC(C)C)ccc2S(=O)(=O)N([C@H](C)CO)C[C@@H]1C was read as C diff growth -2, Pf Dd2 inh 3 and T cruzi growth-1 57.
For C[C@@H]1CCCCO[C@@H](CN(C)CC2CCCCC2)[C@H](C)CN([C@@H](C)CO)C(=O)c2cc(NC(=O)CCC(F)(F)F)ccc2O1 the results were C diff growth 18, Pf Dd2 inh -11, T cruzi growth-1 inconclusive, T cruzi growth-2 inconclusive, T cruzi growth-3 20, NIH3T3 tox 9 and NIH3T3 tox 2 18.
C[C@@H]1CCCCO[C@H](CN(C)C(=O)Nc2ccc(F)cc2)[C@@H](C)CN([C@@H](C)CO)C(=O)c2cc(NC(=O)Nc3ccc(C(F)(F)F)cc3)ccc2O1 was read as C diff growth 6, Pf Dd2 inh inconclusive and T cruzi growth-1 89.
